From PMC4336329 (PLoS ONE, 2015)
In all, about 310,000 compounds went through this assay and about 14,000 (4.5%) showed an effect of 50% or more. Effects have a minus sign here. The list comes from a sample in which strong results are over-represented; it also holds similar structures and randomly drawn compounds.

target: human ether-à-go-go-related gene (hERG) potassium channel (human, UniProt Q12809); assay: primary screen, population patch clamp on CHO cells stably expressing hERG; higher = less effect of the substance
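Further: peak tail current of the secondary pulse compared with the same well before compound.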

Chain of human ether-à-go-go-related gene (hERG) potassium channel (Q12809 whole entry, looked up): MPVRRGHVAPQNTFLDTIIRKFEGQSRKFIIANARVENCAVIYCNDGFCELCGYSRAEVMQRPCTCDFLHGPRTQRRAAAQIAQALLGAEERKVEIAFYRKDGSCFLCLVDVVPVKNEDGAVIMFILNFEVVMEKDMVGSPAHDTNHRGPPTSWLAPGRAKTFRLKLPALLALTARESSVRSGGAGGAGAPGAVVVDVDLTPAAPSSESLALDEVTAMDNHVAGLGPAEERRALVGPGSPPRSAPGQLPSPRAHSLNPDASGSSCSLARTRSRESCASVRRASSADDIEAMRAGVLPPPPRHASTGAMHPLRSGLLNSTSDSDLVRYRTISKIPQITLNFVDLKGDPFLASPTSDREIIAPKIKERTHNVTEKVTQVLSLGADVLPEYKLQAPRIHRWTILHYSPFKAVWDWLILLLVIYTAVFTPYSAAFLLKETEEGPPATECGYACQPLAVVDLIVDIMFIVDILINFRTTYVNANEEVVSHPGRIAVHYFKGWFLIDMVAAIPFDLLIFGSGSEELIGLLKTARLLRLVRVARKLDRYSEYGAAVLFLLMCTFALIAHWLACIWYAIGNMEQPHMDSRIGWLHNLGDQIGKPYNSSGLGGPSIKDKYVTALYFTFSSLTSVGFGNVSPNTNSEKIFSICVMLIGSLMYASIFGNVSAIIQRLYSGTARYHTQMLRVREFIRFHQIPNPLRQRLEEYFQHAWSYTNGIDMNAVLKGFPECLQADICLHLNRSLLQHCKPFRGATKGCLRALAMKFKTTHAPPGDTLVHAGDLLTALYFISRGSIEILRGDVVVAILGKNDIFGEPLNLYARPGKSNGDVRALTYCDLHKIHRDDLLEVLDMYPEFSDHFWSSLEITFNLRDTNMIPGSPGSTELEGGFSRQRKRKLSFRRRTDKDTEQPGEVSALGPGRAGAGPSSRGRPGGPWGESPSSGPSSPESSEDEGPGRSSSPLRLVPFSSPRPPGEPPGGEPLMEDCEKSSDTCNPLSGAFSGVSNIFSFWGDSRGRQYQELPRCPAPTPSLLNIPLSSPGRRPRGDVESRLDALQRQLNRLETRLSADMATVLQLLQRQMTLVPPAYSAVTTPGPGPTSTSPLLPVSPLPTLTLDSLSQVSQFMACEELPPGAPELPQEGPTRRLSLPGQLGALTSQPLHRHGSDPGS

| SMILES | hERG current change (%, negative = inhibition) at 10uM [%] |
| --- | --- |
| O=C1NC(=O)N(c2ccccc2)C(=O)/C1=C\c1ccc2c3c(cccc13)CC2 | -20.4 |
| OCCOCCn1c(C(CO)Nc2nc(-c3cccc(Br)c3)cs2)nc2ccccc21 (centres unmarked) | -12.5 |
| Nc1c(-c2ccccc2)cnn1-c1cccc(C(F)(F)F)c1 | 1.64 |
| CCn1c(NCc2ccco2)nc2c1c(=O)n(C)c(=O)n2C | -10.7 |
| CCN(CC)CCCNC(=O)c1sc2ncn(CC(=O)Nc3ccc(C)c(Cl)c3)c(=O)c2c1C | -13 |
| O=C(COC(=O)C1CCN(S(=O)(=O)c2cccc3cccnc23)CC1)c1ccc([N+](=O)[O-])cc1 | 13.1 |
| O=C(c1ccccc1)N1CCN(CC(O)COc2ccc(Br)cc2)CC1 (centres unmarked) | -64.9 |
| CN1C(CC(O)c2ccccc2)CCCC1CC(O)c1ccccc1.Cl (centres unmarked) | -67.8 |
| Cn1c(=Nc2ccc(N3CCOCC3)cc2)ccc2ccccc21 | -47.5 |
| CCCNC(=S)Nc1ccc(Nc2ccccc2)cc1 | -15 |
| COc1cc2sc3ccc(C#Cc4ccccn4)cc3c(=O)c2cc1OC | 14.9 |
| Cc1ccc(-c2c[n+](Cc3cccc(Cl)c3)c3n2CCC3)cc1.[Br-] | -57.7 |
| Cl.O=C(O)C1=CCCNC1 | -54.4 |
| CCC1CCCCN1CCCNC(=O)c1cn(C)c2ccc(S(=O)(=O)N3CCOCC3)cc2c1=O (centres unmarked) | 21.3 |
| O=C(NC1CCCCC1)C(c1ccco1)N(Cc1cccnc1)C(=O)C1COc2ccccc2O1 (centres unmarked) | -18.8 |
| CCOC(=O)N1CCN(CC(=O)Nc2ccc([N+](=O)[O-])cc2C(=O)Nc2ccccc2F)CC1 | -50.7 |
| CCn1nc(C(=O)N2CCN(Cc3nc4ccccc4s3)CC2)c2ccccc2c1=O | -68.9 |
| CCc1ccc(-c2cc3c(=O)n(CC(=O)NCCN4CCCCC4C)nc(C)n3n2)cc1 (centres unmarked) | -57.5 |
| O=C(CNC(c1ccccc1)c1ccccc1)Nc1cc([N+](=O)[O-])ccc1Cl | 10.7 |
| O=C(CCCn1c(=O)c2sccc2n(CC(=O)NCc2ccco2)c1=O)NCc1ccco1 | -6.69 |
| Cc1ccc(CN2CCN(Cc3cnc(C)[nH]3)CC2CCO)cc1 (centres unmarked) | 10.8 |
| O=C(Nc1cccc2ncccc12)c1cccnc1 | 14.5 |

| SMILES | hERG current change (%, negative = inhibition) at 10uM [%] |
| --- | --- |
| CCNS(=O)(=O)c1ccc(NC(=S)N2CCc3ccccc32)cc1 | 22.9 |
| O=S(=O)(Cc1cc(-c2ccccc2Cl)no1)c1ccccc1 | -51 |
| COc1ccc(NC(=O)N(CCCN2CCOCC2)Cc2cccnc2)c(OC)c1 | 5.99 |
| CC(=O)N1c2c(cc(Br)cc2S(=O)(=O)N2CCOCC2)CC1C (centres unmarked) | -0.158 |
| Cc1cccn2c(=O)c3cc(C(=O)NC4CCCCC4)n(C)c3nc12 | 12.5 |
| COc1ccccc1CNC(=O)C1CCN(c2ncnc3c2nc2n3CCCCC2)CC1 | 6.69 |
| CCCNC(=S)N1CCN(c2nc(C)nc3sc4c(c23)CCCC4)CC1 | -31.5 |
| CCCS(=O)(=O)c1c(S(=O)(=O)CCC)c2ccccn2c1C(=O)OC | -7.5 |
| CC(C)CCC1(CCNC(=O)c2cccs2)CCOC(C)(C)C1 (centres unmarked) | -8.99 |
| CCC(=O)NC(C)c1nc2ccccc2n1C (centres unmarked) | 1.29 |
| Cc1cc2nc(C3CCN(CC4COc5ccccc5O4)CC3)[nH]c2cc1C (centres unmarked) | -73.9 |
| CS(=O)c1ccccc1COC(=O)Nc1ccccc1 (centres unmarked) | 9.76 |
| Cc1nc(NC(=O)c2cccnc2Cl)sc1C | 4.14 |
| Cc1nc2ccccc2nc1CN1CCN(Cc2ccc(F)c(F)c2)C(CCO)C1 (centres unmarked) | -40.4 |
| CCc1ccc(C2=NNC(=Nc3c(C)n(C)n(-c4ccccc4)c3=O)SC2)cc1 | 34.4 |
| CC(C)CNC(=O)CSc1nc2nn(-c3ccccc3)c(=O)c-2c2n1CCCCC2 | -18 |
| O=C1CN(C(=O)COc2ccc(F)cc2Br)c2ccccc2N1 | -29.9 |
| CCCCN(CC)C(=O)c1cc2cc3ccc(OC)cc3nc2o1 | -38.8 |
| Cc1ccc(CN2CCSCC2)c(C)c1 | 16.9 |
| Cc1sc2nc(C(C)Nc3ccccc3N3CCOCC3)[nH]c(=O)c2c1C (centres unmarked) | 11.1 |
| Cc1noc(NS(=O)(=O)c2ccc(NC(=O)c3ccc(N(C)C)cc3)cc2)c1C | 12.2 |
| CCOC(=O)c1c(C)[nH]c(C=O)c1Cc1cccc(Cl)c1 | 6.47 |

| SMILES | hERG current change (%, negative = inhibition) at 10uM [%] |
| --- | --- |
| CCCCCn1c(SCC2CCCO2)nc2cc(C(=O)N3CCC(C(N)=O)CC3)ccc2c1=O (centres unmarked) | -64.7 |
| CC1(C)CC(=O)C2=C(C1)N(Cc1ccc(F)cc1)C(=O)C2(NC(=O)c1cccnc1)C(F)(F)F (centres unmarked) | -5.55 |
| O=C(CN1CCN(c2cccc(Cl)c2)CC1)Nc1ccc([N+](=O)[O-])cc1C(=O)Nc1ccccc1F | 14.4 |
| COc1ccc(NC(=O)OCCN2CCN(Cc3ccccc3)CCC2=O)cc1 | -9.25 |
| Cc1oc(-c2ccccc2F)nc1CN1CCC(C(=O)NCc2cccs2)CC1 | -63.7 |
| COc1ccc(C)cc1-n1nnnc1SCC(=O)NC1CC1 | 0.673 |
| O=C(Nc1ccc(Cl)cc1)N1CCOCC1 | 13.8 |
| Cn1c(=O)[nH]c(=O)c2c1nc(CN1CCN(c3cccc(Cl)c3)CC1)n2CCc1ccccc1 | -21.8 |
| COc1nc(-c2ccccc2)ccc1-c1noc(C)n1 | -5.52 |
| CC1(C)C(=O)Nc2ccccc2N1C(=O)COC(=O)CSc1ccc(F)cc1 | -2.24 |
| O=C(NCc1cccc(Cl)c1)c1ccc2c(c1)SC1=NS(=O)(=O)CCN12 | -5.52 |
| Cc1c(C(=O)N2CCC(n3nccc3NC(=O)C3CC3)CC2)[nH]c2ccc(Cl)cc12 | -59.4 |
| C=CCn1c(COc2ccc(OC)cc2)nnc1SC(C)C(=O)NC1CC1 (centres unmarked) | -11.6 |
| COc1cccc(NC(=O)N(CCN(C)C)C(C)c2cccnc2)c1 (centres unmarked) | -20.7 |
| O=C(Nc1c(C(=O)c2ccccc2)oc2ccccc12)c1cc(-c2ccccc2O)n[nH]1 | 9.34 |
| Cc1ccc(S(=O)(=O)N(C)C)cc1NC(=S)NC(C)CCC(C)C (centres unmarked) | -14 |
| CC(=O)NCCn1c(SCC(=O)c2ccc(Cl)cc2)nc2ccccc2c1=O | -4.33 |
| O=C(Nc1ccc(Br)cc1)NC1CCCCCCC1 | 2.29 |
| O=C(COc1ccc([N+](=O)[O-])cc1)N1CCc2ccccc2C1 | -54.5 |
| COc1cc(/C=N\NC(=O)c2ccc(Cn3nc([N+](=O)[O-])c(Cl)c3C)o2)ccc1O | -70.4 |
| COc1cc(Cl)c(C)cc1NC(=O)CN1CCN(C(=O)C2CC2)CC1 | -59.6 |
| CCCCn1c(SCC(N)=O)nnc1-c1ccco1 | 15.3 |

| SMILES | hERG current change (%, negative = inhibition) at 10uM [%] |
| --- | --- |
| O=C(O)c1cccc(CSc2nc(-c3ccc(Cl)cc3)cc(C(F)(F)F)n2)c1 | -0.199 |
| CCCNC(=O)c1cn(CC)c2cc(N3CCN(C(=O)c4ccco4)CC3)c(F)cc2c1=O | -67 |
| Cc1cccc(NC(=O)c2sc3ncn(CC(=O)N4CCN(c5ccccn5)CC4)c(=O)c3c2C)c1 | -61.4 |
| CC(C)c1ccc(NC(=S)N(C)CCc2ccccn2)cc1 | -8.91 |
| COc1ccc(NC(=O)C2CCN(S(=O)(=O)c3ccc4[nH]c(=O)oc4c3)CC2)c(OC)c1 | 3.47 |
| CCN1CCN(CC(O)COc2ccc(C(C)=O)cc2)CC1.Cl (centres unmarked) | 2.15 |
| N#CC(=C=[N-])c1nc2ccccc2nc1-[n+]1ccccc1 | -2.11 |
| CCN1CCN(CC(=O)c2c[nH]c3ccc(C)cc23)CC1 | -4.16 |
| Cc1ccccc1Cn1cc(/C=N/n2cnnc2)c2ccccc21 | 14.8 |
| Cc1cc(Oc2ccc(C#N)cc2)nc(NCc2ccccc2)n1 | 2.36 |
| CCOC(=O)C1=C(CN2CCN(C(=O)c3ccco3)CC2)NC(=O)NC1c1ccc(Cl)cc1 (centres unmarked) | -35 |
| COc1ccc(NC(=O)CSCC(=O)N=c2sccn2C)cc1 | 11 |
| O=C(Cn1cc([N+](=O)[O-])cn1)NCc1ccccc1 | 20.9 |
| CCOC(=O)C1CCN(c2cc3c(cc2NC(=O)c2cc(OC)ccc2Br)n(C)c(=O)n3C)CC1 | 0.12 |
| O=C(CSc1nc2[nH]ncc2c(=O)n1-c1ccc(Cl)c(Cl)c1)NCc1ccccc1Cl | -11.4 |
| O=C(Nc1cccc(O)c1)C1CCCN1C(=O)OCc1ccccc1 (centres unmarked) | -7.35 |
| CCCCN1CCN=C1Nc1ccccc1 | 15.2 |
| COc1ccc(C(=O)CSc2nnc(CN3CCCCC3)n2-c2ccc(F)cc2)cc1OC | 6.33 |
| O=C(CN1CCC(n2nnc3cc(F)ccc32)CC1)NC1CCCCC1 | -32.8 |
| CCOc1cc(CN2CCN(c3ncccn3)CC2)ccc1OC | -4.8 |
